Source: PubChem (National Center for Advancing Translational Sciences (NCATS))
DT40 TDP1 no CPT = qHTS for Inhibitors of human tyrosyl-DNA phosphodiesterase 1 (TDP1): qHTS in cells in absence of CPT | DT40 Tdp1-/- hTDP1 cells, no CPT, ATP luminescence, 48 h | Potency, µM (top dose mostly 46.2 µM), most hits filed as inhibitors | 420,000 compounds, 15% hits | AID 686978, 2013; also: nearly all actives have a fitted effect of over 55% in size
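Chicken DT40 Tdp1-/- cells stably complemented with human TDP1 were seeded at 400 cells/well with DMSO in place of 20 nM camptothecin. After compound pinning, cells grew at least 48 hr at 37 °C; viability read by CellTiter-Glo luminescence.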
IL1B secr inh = inflammasome signaling inhibition, IL-1 beta readout. 360,000 compounds, 4.7% hits. activity change, % at 57.5 µM. THP-1 LPS/ATP IL-1B secretion, AlphaLISA, 16 h; hits give low values; in the data active = activity change below about -50%; inconclusive = mostly about -30% to -49%
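THP-1 cells pretreated 1 hr with compounds (up to 57.5 uM final), then stimulated with LPS (250 ng/mL final) plus ATP (1.25 mM final); secreted IL-1B measured by AlphaLISA after 16 hr, decreased signal indicating inhibition.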
HT1080-NT tox = kills 2HG-producing HT-1080-NT fibrosarcoma cells; HT-1080-NT fibrosarcoma viability, CellTiter-Glo ATP luminescence, 48 h; Potency, µM (top dose mostly 46.1 µM), hits mostly cytotoxic; 360,000 compounds, 1.6% hits;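 also: NT is the 2HG producing partner of a matched IDH1 knockdown line; nearly all actives have a fitted effect of over 55% in size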
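HT-1080-NT; 750 cells/well; 5% FBS RPMI; 48 h compound, 37 degrees C; CellTiter-Glo luminescence; curve fitting and curve-class assignment.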
HT1080 IDH1KD tx = toxicity to HT-1080 IDH1 knockdown cells (counter line). Potency, µM (series often up to 46.1 µM), usual class: cytotoxic. HT-1080 IDH1 knockdown viability, ATP luminescence, 48 h. 360,000 compounds, 2% hits
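In this qHTS, HT-1080 cells depleted of IDH1 are exposed for 48 h at 37 °C to compound titrations. Toxicity is scored from CellTiter-Glo luminescence, with DMSO as full viability and medium alone as none.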
DT40 TDP1 CPT = DT40-hTDP1 cell growth loss with CPT; chicken DT40 Tdp1-/-;hTDP1 cells + 20 nM CPT, ATP luminescence, 48 h; Potency, µM (highest dose often 46.2 µM), hits mostly inhibitors; 420,000 compounds, 12% hits; also: nearly all actives have a fitted effect of over 55% in size
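Cell growth measured by CellTiter-Glo luminescence after a minimum 48 h, 37 C compound exposure with 20 nM CPT in Tdp1-knockout DT40 cells stably expressing hTDP1, seeded 400/well; qHTS titration format.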
Large screens that a line does not name were inactive; ! = not active in a repeat. Rows were chosen to be rich in hits. Some 19% of all compounds tested hit in one or more screens of this group. Unless noted, calls follow the shape of the dose curve; as a rule, active = well fitted curve in the direction sought with a large enough effect; inconclusive = small, poorly fitted or top-dose-only effect, or another doubt; inactive = no such curve, though single readings can be large; an effect the other way counts as inactive or inconclusive.

Cc1ccc(C(=O)Nc2cccc3[nH]c(C(F)(F)F)nc23)cc1	DT40 TDP1 no CPT inconclusive, HT1080-NT tox inconclusive, DT40 TDP1 CPT inconclusive
Cc1ccc(OCC(=O)NCCCNC(=O)c2cnccn2)cc1C	DT40 TDP1 CPT inconclusive
O=C1NCC(c2ccccc2)C1C(=O)N/N=C\c1ccc(-c2ccc(Cl)c(Cl)c2)o1 (stereo unspecified)	DT40 TDP1 no CPT inconclusive, IL1B secr inh -61, HT1080-NT tox inconclusive, HT1080 IDH1KD tx inconclusive, DT40 TDP1 CPT inconclusive
Cc1cc2ccccn2c1C(=O)Nc1ccc(Cl)cc1	none
c1ccc(-c2nnc(OCC3CCCO3)c3ccccc23)cc1 (stereo unspecified)	DT40 TDP1 no CPT inconclusive
Cc1ccc(N2CCN(S(=O)(=O)c3nnc(NC(=O)c4cccc(F)c4)s3)CC2)cc1	DT40 TDP1 no CPT 15µM, DT40 TDP1 CPT 18µM (no result: IL1B secr inh, HT1080-NT tox, HT1080 IDH1KD tx)
CCOC(=O)C1=C(N)N(c2ccccc2)C(=O)C1	DT40 TDP1 no CPT 16.4µM, DT40 TDP1 CPT 7.31µM
CN(C)S(=O)(=O)c1cccc(NC(=S)N/N=C/c2ccc(O)c(O)c2O)c1	DT40 TDP1 no CPT 16.4µM, DT40 TDP1 CPT inconclusive
COc1cccc(/C=C2\SC(=S)N(CCCC(=O)N3CCCCC3CCO)C2=O)c1 (stereo unspecified)	DT40 TDP1 no CPT 16µM, IL1B secr inh -70, DT40 TDP1 CPT inconclusive
CCOC(=O)C(c1ccccc1)C(Nc1ccc(Cl)c(Cl)c1)c1ccccn1 (stereo unspecified)	DT40 TDP1 no CPT 9.2µM, DT40 TDP1 CPT inconclusive
COc1ccc(C(=O)n2c(-c3ccco3)nc3ccccc32)cc1	DT40 TDP1 no CPT 4.1µM, HT1080-NT tox inconclusive, HT1080 IDH1KD tx 5.8µM, DT40 TDP1 CPT 6.5µM
Oc1[nH]c2ccc(Br)cc2c1N=NC(=S)N1CCOCC1	DT40 TDP1 no CPT 0.731µM, HT1080-NT tox inconclusive, HT1080 IDH1KD tx 1.03µM, DT40 TDP1 CPT 0.731µM
CCC(C)NC(=O)CCc1c(C)nc2c(c(C)nn2-c2ccccc2)c1C (stereo unspecified)	DT40 TDP1 no CPT 23µM, DT40 TDP1 CPT 10µM
CCn1nc(-c2ccccc2)c(-c2ccccc2)c(C(=O)Nc2nc(C)c(C(C)=O)s2)c1=O	DT40 TDP1 no CPT 1.6µM, DT40 TDP1 CPT 1.6µM (no result: IL1B secr inh, HT1080-NT tox, HT1080 IDH1KD tx)
CC(C)NCc1c(O)c(Br)cc2oc3c(c12)CCCC3	none
O=C(NCC1COc2ccccc2O1)c1cccc(S(=O)(=O)N2CCN(c3ccccc3)CC2)c1 (stereo unspecified)	DT40 TDP1 no CPT 21µM, DT40 TDP1 CPT 18µM
O=C(Nc1ccc(F)cc1)Nc1ccc(N2CCCC2)c(S(=O)(=O)Nc2ccccc2Cl)c1	DT40 TDP1 no CPT 23µM, IL1B secr inh -60, HT1080-NT tox inconclusive, HT1080 IDH1KD tx 23µM, DT40 TDP1 CPT 23µM
COc1ccc(NC(=O)CSc2nnc(-c3cccs3)n2-c2ccccc2)cc1	HT1080-NT tox 23µM, HT1080 IDH1KD tx inconclusive
CC(C)(C)NC(=O)CN1C(=O)NC(c2ccccc2)(c2ccccc2)C1=O	none
Cc1nnc(SCC(=O)NC2CCCCCC2)n1C(C)C	none
COc1ccc(N(Cc2cc3cc(OC)ccc3[nH]c2=O)S(=O)(=O)c2ccc(NC(C)=O)cc2)cc1	DT40 TDP1 no CPT 8.2µM, DT40 TDP1 CPT 16.4µM (no result: HT1080-NT tox, HT1080 IDH1KD tx)
CCOc1ccccc1NC(=O)CCCc1nc2ccccc2c(=O)[nH]1	DT40 TDP1 no CPT inconclusive, HT1080 IDH1KD tx inconclusive
Cc1ccc(NC(=O)Cn2cc(C(=O)c3ccco3)c3ccccc32)cc1C	DT40 TDP1 no CPT 18.4µM, DT40 TDP1 CPT inconclusive (no result: IL1B secr inh, HT1080-NT tox, HT1080 IDH1KD tx)
CCc1ccc(S(=O)(=O)Nc2ccc(O)c3ccccc23)cc1	DT40 TDP1 no CPT 6.51µM, DT40 TDP1 CPT 6.51µM
Fc1ccc(NC(=S)NCCc2ccc(Cl)cc2)cc1	DT40 TDP1 no CPT 23µM, DT40 TDP1 CPT inconclusive
